In experiment [1] the target is Cytochrome P450 3A4 (Homo sapiens) (UniProt P08684). The experiment can be described thus: qHTS for inhibitors of CYP3A4 against the NCATS DSHEA and TCM libraries (AID 1919971). Further: potency means the concentration at half of the fitted maximal effect. As to conditions: recombinant CYP3A4 enzyme activity, luminescence qHTS. The procedure, abridged: (§1)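 Concentration-response screening with isoform-matched pro-luciferin substrates. The CYP reaction was initiated by NADPH regenerating solution and ran 30-45 min in darkness at room temperature.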

The target in experiment [2] is Cytochrome P450 2D6 (Homo sapiens) (UniProt P10635). The experiment can be described thus: qHTS for inhibitors of CYP2D6 against the NCATS DSHEA and TCM libraries (AID 1919972). Further: potency means the concentration at half of the fitted maximal effect. The conditions noted are these: CYP2D6 enzymatic inhibition, luminescence qHTS; series mostly up to 34.1 µM. The procedure, abridged: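 CYP2D6 enzyme with pro-luciferin substrate in manufacturer buffer (typically 100 mM KPO4), preincubated 15 min RT with substances (most at 19.5 nM upward); NADPH regeneration system (1x) started 30–45 min RT reaction; P450-Glo luminescence read after 30 min; quinidine as intraplate control.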
A general note: Quantitative high-throughput screening tests each substance at several concentrations.

Experiment [3] addresses Cytochrome P450 2C9 (Homo sapiens) (UniProt P11712). The experiment can be described thus: qHTS for inhibitors of CYP2C9 against the NCATS DSHEA and TCM libraries (AID 1919973). Further: potency means the concentration at half of the fitted maximal effect. As to conditions: recombinant CYP2C9 enzyme activity, luminescence; series mostly up to 34.1 µM. The procedure, abridged:
as §1

Experiment [4] addresses Cytochrome P450 2C19 (Homo sapiens) (UniProt P33261). Kind of experiment: qHTS for inhibitors of CYP2C19 against the NCATS DSHEA and TCM libraries (AID 1919974).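 Further: luminescence from luciferin released by CYP2C19 oxidation of a pro-luciferin substrate; potency means the concentration at half of the fitted maximal effect.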 The conditions noted are these: CYP2C19 enzyme inhibition, luminescence qHTS. A digest of the protocol: as §1
The nature of experiment [5]: KB-3-1 P-gp reporter qHTS against the NCATS DSHEA and TCM libraries (AID 1919975). Further: 0% is about no effect. The conditions noted are these: KB-3-1 parental cells, CellTiter-Glo luminescence viability, 72 h; series mostly up to 26.1 µM. The procedure, abridged:
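Parental KB-3-1 cells, 500 cells/well, in DMEM with 10% FBS, exposed 72 h at 37 C to compounds in concentration-response. Viability read by CellTiter-Glo luminescence after 30 min at room temperature.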

Experiment [6] has as its target Cytochrome P450 1A2 (Homo sapiens) (UniProt P05177). Kind of experiment: qHTS for inhibitors of CYPIA2 against the NCATS DSHEA and TCM libraries (AID 1919976). Further: potency means the concentration at half of the fitted maximal effect. As to conditions: recombinant CYP1A2 enzyme activity, luminescence. A digest of the protocol: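 Enzyme and pro-luciferin substrate, or substrate alone as no-enzyme background, are pre-incubated with test samples for 15 min at room temperature. NADPH regeneration system (1x final) initiates a 30-45 min dark reaction; luciferase detection reagent follows before luminescence reading.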

Experiment [7] in a line: qHTS Counterscreen for compound interference against the NCATS DSHEA and TCM libraries (AID 1919978). Further: % of control where 0% means no effect. As to conditions: firefly luciferase detection reagent interference, luminescence. A digest of the protocol: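 Firefly luciferase detection reagent was added after compounds (19.5 nM–39.8 uM final) had been incubated 15 min at room temperature with 1 uM D-luciferin or with 100 mM phosphate buffer alone. Luminescence was read after 30 min at room temperature.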

Experiment [8] is described as follows: Dual reporter qHTS for agonist of Pregnane X Receptor (hPXR) against the NCATS DSHEA and TCM libraries: Fluorescence readout (AID 1920058). Further: 0% is about no effect. As to conditions: PXR dual reporter cells; series mostly up to 40 µM. A digest of the protocol: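 Cells were plated at 2000 per well and allowed to attach for 5 h. Test substances were pinned in and incubated roughly 24 h. CellTiter-Fluor was then added and fluorescence measured after 1 h.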

Experiment [9] has as its target Nuclear receptor subfamily 1 group I member 2 (Homo sapiens) (UniProt O75469). Kind of experiment: Dual reporter qHTS for agonist of Pregnane X Receptor (hPXR) against the NCATS DSHEA and TCM libraries: Luminescence readout (AID 1920059). Further: 0% is about no effect. The conditions noted are these: hPXR dual reporter cells, luciferase luminescence agonist; series mostly up to 40 µM. A digest of the protocol: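 Luminescent PXR reporter read (ONE-Glo) after a CellTiter-Fluor viability read, following 24 h, 37C treatment of HepG2 cells stably carrying hPXR-Luc.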

The nature of experiment [10]: Dual reporter qHTS for antagonist of Pregnane X Receptor (hPXR) against the NCATS DSHEA and TCM libraries: Fluorescence Readout (AID 1920061). Further: 0% is about no effect. The conditions noted are these: PXR dual reporter cells, antagonist mode; series mostly up to 40 µM. The procedure, abridged:
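hPXR-Luc HepG2 cells exposed 24 h at 37 C to compounds with 2 uM rifampicin in antagonist mode; luciferase luminescence measured by ONE-Glo, with CellTiter-Fluor viability read beforehand.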

Experiment [11] concerns the target Cytochrome P450 2D6 (Homo sapiens) (UniProt P10635). Kind of experiment: Cytochrome P450 family 2 subfamily D member 6 (CYP2D6) small molecule antagonists: luciferase biochemical (cell-free) qHTS assay (AID 1645840; active means well fitted curve in the direction sought with a large enough effect in the repeat runs; an effect the other way counts as inactive or inconclusive; further: on the % scale 0 is the no-effect control and ±100 the full control effect; nearly all actives have a fitted effect of over 55% in size). As to conditions: P450-Glo CYP2D6 enzyme, luciferin luminescence, 1 h; series mostly up to 57.4 µM. The procedure, abridged: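 P450-Glo CYP2D6 system: proluciferin substrate converted by enzyme to luciferin, read by luminescence proportional to activity. Enzyme-substrate mix with compound 10 min at room temperature, then NADPH regeneration 1 h before detection reagent.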

Experiment [12] is described as follows: Primary qHTS for inhibitors of nuclear receptor binding SET domain protein 2 (NSD2) in an isogenic RCH-ACV NSD2 p.E1099K mutant (9B) (AID 1645876). Further: potency means the concentration at half of the fitted maximal effect; nearly all actives have a fitted effect of over 70% in size. As to conditions: RCH-ACV (leukaemia line) NSD2 E1099K (9B) viability, CellTiter-Glo, 72 h; series mostly up to 44.9 µM.
Experiment [13] addresses Catechol O-methyltransferase (Homo sapiens) (UniProt P21964). Kind of experiment: Confirmatory Screen for Target Class Profiling of Small Molecule Inhibitors of Methyltransferases (AID 1745852; calls by dose curve; further: potency means the concentration at half of the fitted maximal effect). As to conditions: MTase-Glo luminescence, SAH detection, recombinant enzyme; measured here: COMT max response; stronger effect = lower value.
The target of experiment [14] is Guanidinoacetate N-methyltransferase (Homo sapiens) (UniProt Q14353). The experiment is described as above. As to conditions: MTase-Glo luminescence, SAH detection, recombinant enzyme; activity change, negative = inhibition: at 57.3 µM (top of the series).
Experiment [15] concerns the target Nicotinamide N-methyltransferase (Homo sapiens) (UniProt P40261). The description is as above. As to conditions: MTase-Glo luminescence, SAH detection, recombinant enzyme; measured here: NNMT max response; stronger effect = lower value.
Experiment [16] has as its target Phenylethanolamine N-methyltransferase (Homo sapiens) (UniProt P11086). The description is as above. The conditions noted are these: MTase-Glo luminescence, SAH detection, recombinant enzyme; measured here: PNMT max response; stronger effect = lower value.
Experiment [17] has as its target Cytochrome P450 3A4 (Homo sapiens) (UniProt P08684). Kind of experiment: qHTS Assay for Inhibitors and Substrates of Cytochrome P450 3A4 (AID 884). Further: potency means the concentration at half of the fitted maximal effect; nearly all actives have a fitted effect of over 50% in size. The conditions noted are these: recombinant CYP3A4, Luciferin-PPXE luminescence; series mostly up to 57.1 µM. A digest of the protocol: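 Luminescent readout of luciferin produced by CYP3A4 (20 nM) dealkylation of Luciferin-PPXE, 25 uM (its KM). NADPH-driven reaction ran 60 min at RT after 10 min compound preincubation; data scaled to 57 uM ketoconazole as 100% inhibition.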

Results filed as inconclusive are left out. Active and inactive are the calls of the source. Unless noted, the call rests on the fitted dose curve; in most records, active means well fitted curve in the direction sought with a large enough effect; inconclusive means small, poorly fitted or top-dose-only effect, or another doubt; inactive means no such curve, though single readings can be large; an effect the other way counts as inactive or inconclusive.

Data on three molecules can be found in PubChem BioAssay (NCATS).

Chain of Cytochrome P450 2D6 (Homo sapiens) (P10635 whole entry, looked up): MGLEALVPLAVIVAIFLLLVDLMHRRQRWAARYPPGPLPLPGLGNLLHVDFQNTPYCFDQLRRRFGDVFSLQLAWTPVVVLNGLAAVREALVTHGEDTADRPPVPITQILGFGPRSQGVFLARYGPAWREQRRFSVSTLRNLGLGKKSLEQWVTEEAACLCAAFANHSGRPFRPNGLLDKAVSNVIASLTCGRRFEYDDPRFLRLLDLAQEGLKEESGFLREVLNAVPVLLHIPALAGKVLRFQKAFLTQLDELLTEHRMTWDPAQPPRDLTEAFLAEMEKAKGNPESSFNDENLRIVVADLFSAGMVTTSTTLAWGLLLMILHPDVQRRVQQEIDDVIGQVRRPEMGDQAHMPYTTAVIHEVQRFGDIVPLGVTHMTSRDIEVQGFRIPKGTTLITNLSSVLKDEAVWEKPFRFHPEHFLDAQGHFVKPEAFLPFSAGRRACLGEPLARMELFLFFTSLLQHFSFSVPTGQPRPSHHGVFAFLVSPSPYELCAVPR
Chain of Cytochrome P450 3A4 (Homo sapiens) (P08684 whole entry, looked up, canonical isoform): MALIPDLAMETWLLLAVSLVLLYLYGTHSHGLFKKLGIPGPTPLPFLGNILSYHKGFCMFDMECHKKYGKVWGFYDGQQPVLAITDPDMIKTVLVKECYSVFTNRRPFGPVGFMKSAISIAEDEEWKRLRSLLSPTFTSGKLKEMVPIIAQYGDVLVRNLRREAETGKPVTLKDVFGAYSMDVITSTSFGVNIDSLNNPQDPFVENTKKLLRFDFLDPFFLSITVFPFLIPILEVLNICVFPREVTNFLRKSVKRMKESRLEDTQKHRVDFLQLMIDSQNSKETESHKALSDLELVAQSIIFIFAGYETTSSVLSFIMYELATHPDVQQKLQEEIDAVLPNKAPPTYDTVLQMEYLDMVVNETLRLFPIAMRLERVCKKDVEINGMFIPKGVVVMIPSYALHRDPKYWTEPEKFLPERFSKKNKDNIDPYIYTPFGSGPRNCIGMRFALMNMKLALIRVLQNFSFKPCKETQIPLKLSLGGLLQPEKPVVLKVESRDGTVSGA
Chain of Cytochrome P450 2C19 (Homo sapiens) (P33261 whole entry, looked up): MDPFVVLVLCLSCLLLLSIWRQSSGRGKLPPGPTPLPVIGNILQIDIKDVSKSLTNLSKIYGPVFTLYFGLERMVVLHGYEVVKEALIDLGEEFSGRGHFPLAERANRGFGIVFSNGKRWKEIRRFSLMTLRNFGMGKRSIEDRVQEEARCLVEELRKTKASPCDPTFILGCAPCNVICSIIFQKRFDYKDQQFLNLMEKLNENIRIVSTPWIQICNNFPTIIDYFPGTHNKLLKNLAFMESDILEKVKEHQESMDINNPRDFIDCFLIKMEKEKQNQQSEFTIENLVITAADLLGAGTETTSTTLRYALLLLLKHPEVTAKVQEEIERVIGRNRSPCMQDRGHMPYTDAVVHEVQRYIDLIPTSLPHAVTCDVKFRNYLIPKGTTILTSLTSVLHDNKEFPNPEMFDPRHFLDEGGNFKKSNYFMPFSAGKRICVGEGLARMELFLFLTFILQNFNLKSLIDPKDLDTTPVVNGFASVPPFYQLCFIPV
Chain of Nuclear receptor subfamily 1 group I member 2 (Homo sapiens) (O75469 whole entry, looked up): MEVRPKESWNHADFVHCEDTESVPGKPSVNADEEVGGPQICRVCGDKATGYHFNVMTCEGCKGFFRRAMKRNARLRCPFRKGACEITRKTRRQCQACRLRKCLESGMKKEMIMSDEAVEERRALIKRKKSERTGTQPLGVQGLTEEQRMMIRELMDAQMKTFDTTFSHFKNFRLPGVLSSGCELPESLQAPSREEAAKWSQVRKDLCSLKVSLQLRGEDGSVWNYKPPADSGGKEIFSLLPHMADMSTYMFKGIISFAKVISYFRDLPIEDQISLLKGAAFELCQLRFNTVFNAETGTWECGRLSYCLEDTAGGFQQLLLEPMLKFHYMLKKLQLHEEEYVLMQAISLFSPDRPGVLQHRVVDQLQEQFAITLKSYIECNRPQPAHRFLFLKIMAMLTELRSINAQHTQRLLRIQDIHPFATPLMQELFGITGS
Chain of Cytochrome P450 1A2 (Homo sapiens) (P05177 whole entry, looked up): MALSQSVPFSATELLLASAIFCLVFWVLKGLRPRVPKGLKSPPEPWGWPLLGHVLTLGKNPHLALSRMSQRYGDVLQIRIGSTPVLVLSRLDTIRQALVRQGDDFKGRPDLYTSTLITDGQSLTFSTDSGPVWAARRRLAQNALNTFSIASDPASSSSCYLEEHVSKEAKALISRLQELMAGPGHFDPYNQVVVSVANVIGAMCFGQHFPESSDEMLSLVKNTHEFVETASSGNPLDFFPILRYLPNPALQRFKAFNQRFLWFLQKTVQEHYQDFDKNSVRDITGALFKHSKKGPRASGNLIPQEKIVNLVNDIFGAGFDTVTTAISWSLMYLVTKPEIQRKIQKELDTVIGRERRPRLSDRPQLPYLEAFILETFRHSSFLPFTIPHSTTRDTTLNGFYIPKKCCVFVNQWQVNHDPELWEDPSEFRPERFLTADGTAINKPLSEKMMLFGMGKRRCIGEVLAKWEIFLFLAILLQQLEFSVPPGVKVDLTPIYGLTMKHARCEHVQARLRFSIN
Chain of Phenylethanolamine N-methyltransferase (Homo sapiens) (P11086 whole entry, looked up): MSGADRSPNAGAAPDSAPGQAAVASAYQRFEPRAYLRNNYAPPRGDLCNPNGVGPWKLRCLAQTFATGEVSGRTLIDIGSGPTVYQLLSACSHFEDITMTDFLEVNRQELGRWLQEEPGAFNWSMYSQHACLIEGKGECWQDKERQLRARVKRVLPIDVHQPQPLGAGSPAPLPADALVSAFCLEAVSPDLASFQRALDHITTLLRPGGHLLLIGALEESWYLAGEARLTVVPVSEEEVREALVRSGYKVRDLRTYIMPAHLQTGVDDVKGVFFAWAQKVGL
Chain of Catechol O-methyltransferase (Homo sapiens) (P21964 whole entry, looked up): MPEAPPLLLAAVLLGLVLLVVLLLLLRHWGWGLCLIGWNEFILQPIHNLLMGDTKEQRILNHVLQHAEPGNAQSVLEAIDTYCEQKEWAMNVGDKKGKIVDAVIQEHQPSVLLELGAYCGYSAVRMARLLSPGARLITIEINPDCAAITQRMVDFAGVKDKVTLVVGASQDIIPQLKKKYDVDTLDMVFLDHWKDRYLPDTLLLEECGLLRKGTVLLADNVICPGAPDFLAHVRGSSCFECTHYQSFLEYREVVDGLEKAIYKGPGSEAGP
Chain of Nicotinamide N-methyltransferase (Homo sapiens) (P40261 whole entry, looked up): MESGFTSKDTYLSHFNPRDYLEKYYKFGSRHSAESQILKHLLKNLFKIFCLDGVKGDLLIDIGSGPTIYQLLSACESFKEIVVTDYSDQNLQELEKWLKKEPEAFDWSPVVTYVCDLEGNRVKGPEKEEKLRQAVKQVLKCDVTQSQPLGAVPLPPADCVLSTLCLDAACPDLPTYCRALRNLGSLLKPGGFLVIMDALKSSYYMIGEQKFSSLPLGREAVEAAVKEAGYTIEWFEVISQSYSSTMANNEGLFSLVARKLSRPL
Chain of Cytochrome P450 2C9 (Homo sapiens) (P11712 whole entry, looked up): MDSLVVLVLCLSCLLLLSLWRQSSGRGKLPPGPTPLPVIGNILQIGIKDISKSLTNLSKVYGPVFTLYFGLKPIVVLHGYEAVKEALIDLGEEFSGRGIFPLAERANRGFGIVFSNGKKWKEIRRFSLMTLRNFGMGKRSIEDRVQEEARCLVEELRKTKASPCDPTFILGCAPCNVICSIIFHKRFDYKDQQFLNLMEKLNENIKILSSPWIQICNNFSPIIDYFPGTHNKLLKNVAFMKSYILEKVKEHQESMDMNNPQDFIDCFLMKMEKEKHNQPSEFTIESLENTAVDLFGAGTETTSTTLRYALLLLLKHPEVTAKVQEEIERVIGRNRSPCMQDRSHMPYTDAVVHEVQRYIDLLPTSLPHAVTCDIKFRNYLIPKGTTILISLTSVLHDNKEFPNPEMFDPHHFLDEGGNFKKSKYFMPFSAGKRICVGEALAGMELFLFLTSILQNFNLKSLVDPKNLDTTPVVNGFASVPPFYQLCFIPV

Consider `O=C(OC[C@H]1O[C@@H](OC(=O)c2cc(O)c(O)c(O)c2)[C@H](OC(=O)c2cc(O)c(O)c(O)c2)[C@@H](OC(=O)c2cc(O)c(O)c(O)c2)[C@@H]1OC(=O)c1cc(O)c(O)c(O)c1)c1cc(O)c(O)c(O)c1`, for which the Potency in [1] is 7.08 µM (active); in experiment [2] it was 14.1 µM (active); in experiment [3] it was 6.31 µM (active); in experiment [4] it was 3.98 µM (active); in experiment [6], 3.55 µM (active). Also, the outcome in experiment [5], in experiment [8], in [9] and in [10] was “inactive” in each case. In [7], the max response is 0.413% (inactive).

In the case of `COc1cc(C(=O)O)ccc1NC(=O)[C@@H]1N[C@@H](CC(C)(C)C)[C@](C#N)(c2ccc(Cl)cc2F)[C@H]1c1cccc(Cl)c1F`, the Potency entry in [11] was “inactive”. For the same molecule, the figures for the Potency in [12] and in experiment [14] were 209 nM (active) and 34.1 µM (active), respectively. Besides, the activity was -3.62% in [13], -47.6% in experiment [15] and -14.4% in experiment [16].

Regarding `O=C1CC(c2ccc(O)cc2)Oc2ccccc21` (configuration not stated), the Potency in [17] is 25.1 µM (active).
